PubChem BioAssay (NCI)
Where “and” joins values, the source holds several entries; their conditions need not be identical. Identical values can stand only once. This is part of a sample that, as a whole, favours compounds with a hit. Of some 83,000 tested, about 20% had one in any assay.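 Cells were grown in 96-well plates and exposed to the test compound at a single concentration for 48 hours; results are reported as percent growth, with values below 10 considered active.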 Unmarked numbers belong to inactive results. Calls of active or inactive are those of the source.

Experiments:
Assay in all cases: NCI-60 one-dose screen, 48 h (100 = growth as untreated, 0 = no growth, -100 = all killed)
Conditions in all cases: 10 µM unless noted
[1] = system: SR leukemia
[2] = system: RPMI-8226 leukemia
[3] = system: OVCAR-8 ovarian
[4] = system: OVCAR-5 ovarian
[5] = system: OVCAR-4 ovarian
[6] = system: SK-OV-3 ovarian
[7] = system: IGROV1 ovarian
[8] = system: OVCAR-3 ovarian
[9] = system: HS 578T breast
[10] = system: NCI/ADR-RES ovarian
[11] = system: T-47D breast
[12] = system: BT-549 breast
[13] = system: MDA-MB-435 melanoma
[14] = system: SW-620 colon
[15] = system: MCF7 breast
[16] = system: HCT-116 colon
[17] = system: HCC-2998 colon
[18] = system: KM12 colon

SMILES | growth [1] | growth [2] | growth [3] | growth [4] | growth [5] | growth [6] | growth [7] | growth [8] | growth [9] | growth [10] | growth [11] | growth [12] | growth [13] | growth [14] | growth [15] | growth [16] | growth [17] | growth [18]
C=C1C(=O)O[C@H]2[C@H]1CC/C(COC(=O)NCCCCNC(=O)OC/C1=C/CC[C@@]3(C)O[C@H]3[C@H]3OC(=O)C(=C)[C@@H]3CC1)=C\CC[C@@]1(C)O[C@@H]21 | -1.79% (active) | -28.3% (active) | 12.5% | 4.4% (active) | 31.1% | 94.2% | 48.9% | -8.75% (active) | 70.5% | 99.5% | 9.48% (active) | -40% (active) | -25.6% (active) | -27.8% (active) | 9.53% (active) | -65.2% (active) | 89.5% | 88.2%
Cc1ccc(-c2nc3nc(-c4ccccc4)nc(N4CCN(S(=O)(=O)c5ccccc5)CC4)c3o2)cc1 | 104% | 105% | 75.5% | 99% | 99.6% | 77.4% | 89.2% | 93% | 43.1% | 85.7% | 94.5% | 64.5% | 95.7% | 92.9% | 92.7% | 65.2% | 102% | 104%
C=C1C(=O)O[C@H]2[C@H]1CC/C(CNS(=O)(=O)c1ccc3ccccc3c1)=C\CC[C@@]1(C)O[C@@H]21 | -12.4% (active) | -4.34% (active) | -17.2% (active) | 14.9% | 24.2% | 84.6% | 37.1% | -39.6% (active) | 67% | 65.2% | -67.4% (active) | -9.57% (active) | 0.587% (active) | -29.8% (active) | -56.9% (active) | -87.2% (active) | -57.7% (active) | 64.8%
CCOC(=O)c1cnn(CC(O)CC)c1NC(=O)NCc1ccccc1C(F)(F)F (stereo not given) | 114% | 81% | 102% | 103% | 106% | 91.4% | 94.9% | 107% | 109% | 95.4% | 86.7% | 84.4% | 105% | 108% | 93.7% | 78.5% | 100% | 103%
O=C(O)c1ccccc1Cc1ccc(F)c2ccccc12 | 107% and 100% | 110% and 96.2% | 101% and 102% | 112% and 96.7% | 110% and 96.6% | 102% and 122% | 113% and 119% | 98.6% and 108% | 95% and 103% | 114% and 110% | 101% and 108% | 134% and 106% | 110% and 109% | 105% and 95.8% | 99.2% and 102% | 120% and 101% | 109% and 103% | 103% and 104%
CCN(c1cc(-c2ccc(CN3CCC(/C=C/S(=O)(=O)c4ccccc4)CC3)cc2)cc(C(=O)NCc2c(C)cc(C)[nH]c2=O)c1C)C1CCOCC1 | 17.9% | 19.2% | 75% | 90.3% | 73% | 86.2% | 53.7% | 77.3% | 62.2% | 73.7% | 71.6% | 51.3% | 76.8% | 94% | 44.3% | 56.9% | 101% | 76.1%
C=C(C)[C@@H]1CC[C@]2(C(=O)O)CC[C@]3(C)[C@H](CC[C@@H]4[C@@]5(C)CCC(N)C(C)(C)[C@@H]5CC[C@]43C)[C@@H]12 (stereo not given in full) | -8.86% (active) | -33.6% (active) | 20.8% | 96.6% | 36.8% | 106% | 74.4% | -31.5% (active) | 93.1% | 69.7% | -4.16% (active) | 101% | -51% (active) | 16.3% | 2.48% (active) | 2.64% (active) | 23.8% | 24.2%
CCN1C(=O)/C(=c2\sc3n(c2=O)C2C(NN=3)N(CC)C(=O)N2CC)c2ccccc21 (stereo not given) | 15.3% | 50.8% | 31.8% | 54.2% | 49.5% | 54.5% | 29% | -19% (active) | 24.4% | 5.59% (active) | 39.5% | 17.8% | -32.6% (active) | 29.7% | 26% | 9.36% (active) | 30% | 13.7%
COc1cc2ncnc(Nc3ccc(F)c(Cl)c3)c2cc1OCC(=O)N1CCCCC1 | 74.6% | 81.9% | 89.2% | 67% | 71.7% | 21.3% | 42.8% | 73.2% | 94.4% | 62.1% | 43.6% | 94.4% | 95.3% | 104% | 82.6% | 79.6% | 92.7% | 95.4%
COc1cc(CNC(=O)CCCC/C=C/C(C)C)ccc1OCc1cn(-c2ccc([N+](=O)[O-])cc2)nn1 | 62.2% | 61.8% | 82.9% | 99.1% | 87.2% | 76.7% | 90.4% | 92.7% | 95.8% | 29% | 64% | 80.4% | 99.7% | 99.8% | 83.4% | 77.2% | 108% | 90%
CN(C)C1CCN(C(=O)c2ccc(NC(=O)Nc3ccc(-c4nc(N5CCOCC5)c5cccn5n4)cc3)cc2)CC1 | 8.47% (active) | -20.8% (active) | -0.587% (active) | -0.314% (active) | -26.9% (active) | -30.8% (active) | -26.4% (active) | -12% (active) | -32.6% (active) | 85.1% | -36% (active) | -7.28% (active) | 1.97% (active) | 9.03% (active) | -4.03% (active) | 5.84% (active) | 3.23% (active) | 5.54% (active)
N#C/C(=N\Nc1ccc(Cl)cc1)C(=O)Nc1cc(-c2ccccc2)nn1-c1ccccc1 | 89.4% | 1.81% (active) | 25.6% | 81.6% | 36.8% | 26.4% | 19.9% | 15.4% | 47% | 29.7% | 14.7% | 11.4% | 28.6% | 21.4% | 16.9% | 8.26% (active) | 39.4% | 32.4%
O=C1c2cc3c(cc2-c2c1c1ccc(Cl)cc1c(=O)n2CCCn1ccnc1)OCO3 | -19.4% (active) | -23.6% (active) | 11.4% | 3.22% (active) | 13.7% | 8.75% (active) | 28.3% | -5.45% (active) | 46.3% | -26.4% (active) | -0.548% (active) | -20.3% (active) | -58.8% (active) | 1.05% (active) | -9.33% (active) | -23% (active) | 15% | 1.36% (active)
Oc1ccccc1C=Nc1ccc(N2CCN(c3ccccc3)CC2)cc1 | 98% | 91% | 96.9% | 109% | 91% | 64.6% | 103% | 100% | 105% | 92.6% | 81.7% | 54.8% | 96.5% | 110% | 84% | 87.1% | 90.2% | 103%
Cc1ccc(-c2nc(SCC(=O)c3ccc(C#N)cc3)[nH]c(=O)c2C#N)cc1 | -40.6% (active) | 123% | 96.3% | 94.8% | 94.5% | 82.4% | 99.9% | 97.9% | 113% | 101% | 100% | 101% | 106% | 112% | 96.5% | 88.9% | 107% | 93.6%
